Assay results from PubChem BioAssay (EPA / NIEHS).
Results filed as inconclusive are left out. Calls of active or inactive are those of the source. Rule for the calls: active = hit-call score of the fitted dose curve at least 0.9, where 1 is the maximum; inconclusive = response in the unintended direction; inactive = score below 0.9.

What was measured:
[1] = TOX21_p53_BLA_p2_viability: Viability Assessment in the Tox21 HCT-116 p53 Agonism Beta-lactamase Assay, Phase 2 (AID 2283591);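 note: compound exposure lasted 16 h at 37 °C; actives lower the ATP signal meaning cytotoxicity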
In short: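 Cytotoxicity readout: CellTiter-Glo ATP luminescence, 30 min at room temperature, after the beta-lactamase read. Cells were HCT116 exposed 16 h at 37C to compounds pin-transferred at 217-fold dilution from DMSO stocks.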

[2] = target: Cellular tumor antigen p53 (Homo sapiens) (UniProt P04637); test: TOX21_p53_BLA_p2_ratio: Tox21 HCT-116 p53 Agonism Beta-lactamase Assay, Ratio, Phase 2 (AID 2283592)
Chain of Cellular tumor antigen p53 (Homo sapiens) (P04637 whole entry, looked up): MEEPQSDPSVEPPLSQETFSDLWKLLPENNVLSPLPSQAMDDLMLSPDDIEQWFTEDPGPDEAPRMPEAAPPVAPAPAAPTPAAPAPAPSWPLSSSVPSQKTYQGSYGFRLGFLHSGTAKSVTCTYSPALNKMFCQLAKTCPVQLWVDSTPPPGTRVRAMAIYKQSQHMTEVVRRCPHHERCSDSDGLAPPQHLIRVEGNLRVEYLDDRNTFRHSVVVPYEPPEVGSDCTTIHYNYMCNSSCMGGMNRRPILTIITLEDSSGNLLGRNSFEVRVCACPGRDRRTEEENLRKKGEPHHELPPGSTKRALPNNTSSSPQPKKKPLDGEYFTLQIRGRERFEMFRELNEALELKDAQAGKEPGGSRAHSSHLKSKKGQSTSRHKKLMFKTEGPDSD
In short: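 HCT116 p53-bla; 4000 cells/well; 5 h pre-incubation; cpd in DMSO, 217-fold dilution; 16 h 37C/5% CO2; CCF4-AM 2 h RT; Ex 405, Em 460/530 ratio; DMSO = baseline; positive fitting direction.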

[3] = TOX21_p53_BLA_p3_viability: Viability Assessment in the Tox21 HCT-116 p53 Agonism Beta-lactamase Assay, Phase 3 (AID 2283593);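 note: cells exposed to compound for 16 h before reading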
In short: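 Cellular ATP was quantified by CellTiter-Glo luminescence, read after 30 min at room temperature. Beforehand, HCT116 cells (4000/well) received compound 5 h post-seeding, 217-fold diluted from DMSO, then incubated 16 h at 37C.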

[4] = target: Cellular tumor antigen p53 (Homo sapiens) (UniProt P04637); test: TOX21_p53_BLA_p5_ratio: Tox21 HCT-116 p53 Agonism Beta-lactamase Assay, Ratio, Phase 5 (AID 2283599)
In short: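 Beta-lactamase reporter ratio (blue 460 nm over green 530 nm, 405 nm excitation) after 2 h CCF4-AM loading, in HCT-116 cells exposed 16 h at 37 C to compounds pinned at 217-fold dilution. Increases relative to DMSO baseline scored.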

[5] = TOX21_p53_BLA_p5_viability: Viability Assessment in the Tox21 HCT-116 p53 Agonism Beta-lactamase Assay, Phase 5 (AID 2283600)
In short: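 4000 cells/well; 5 h pre-incubation; DMSO compounds pin-transferred, 217-fold dilution; 16 h, 37C/5% CO2; CCF4-AM 2 h RT; CellTiter-Glo 30 min RT; luminescence.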

[6] = TOX21_p53_BLA_p4_viability: Viability Assessment in the Tox21 HCT-116 p53 Agonism Beta-lactamase Assay, Phase 4 (AID 2283597);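 note: hits lower the luminescence signal meaning cytotoxicity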
In short: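 Cells plated, 5 h pre-incubation; DMSO compounds pinned (217-fold dilution); 16 h, 37C/5% CO2; CCF4-AM 2 h RT; CellTiter-Glo 30 min RT; luminescence read.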

[7] = target: Cellular tumor antigen p53 (Homo sapiens) (UniProt P04637); test: TOX21_p53_BLA_p4_ratio: Tox21 HCT-116 p53 Agonism Beta-lactamase Assay, Ratio, Phase 4 (AID 2283601)
In short: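 Signal is the blue/green (460nm/530nm) ratio of cleaved versus uncleaved CCF4-AM substrate, read after 2 h substrate loading. Cells were HCT116 carrying the p53-responsive beta-lactamase reporter, dosed 16 h at 37C, 5% CO2; CellTiter-Glo measured in parallel.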

Measured: AC50

CCOC(=O)c1ccc(NC(=O)CN2CCCCC2)cc1
not listed: [6] | [7]
inactive: all other assays above

CO[Si](OC)(OC)OC
inactive: [1] | [2] | [3] | [4]

CNCCC=C1c2ccccc2CCc2ccccc21
active: [6] 35.8 µM
not listed: [4]
inactive: all other assays above

C[N+](C)(C)CCOC(N)=O
not listed: [6] | [7]
inactive: all other assays above

CC(=O)NO
not listed: [4]
inactive: all other assays above

O=C1OC2(c3ccc(O)cc3Oc3cc(O)ccc32)c2ccc(N=C=S)cc21
not listed: [4]
inactive: all other assays above

CCC(=O)c1ccc2c(c1)N(CCCN1CCN(CCO)CC1)c1ccccc1S2
active: [6] 33.3 µM
not listed: [4]
inactive: all other assays above

O=C(O)CSCC(=O)NC1CCSC1=O (centres undefined)
inactive: [1] | [2] | [3] | [4]

Nc1ccc2ccccc2c1S(=O)(=O)O
not listed: [6]
inactive: all other assays above

Cc1cc(-c2ccccc2)nnc1NCCN1CCOCC1
inactive: [1] | [2] | [3] | [4]

CC12CCC(C(=O)C1=O)C2(C)C (centres undefined)
not listed: [6] | [7]
inactive: all other assays above

Cc1nccn1CC1CCc2c(c3ccccc3n2C)C1=O (centres undefined)
not listed: [4]
inactive: all other assays above

Nc1nc2[nH]cc(CCc3ccc(C(=O)N[C@@H](CCC(=O)O)C(=O)O)cc3)c2c(=O)[nH]1
not listed: [4] | [5]
inactive: all other assays above

CC(C)=CCC/C(C)=C/CC/C(C)=C/CC/C=C(\C)CC/C=C(\C)CCC=C(C)C
not listed: [4]
inactive: all other assays above

CC(C)Cc1ccc([C@@H](C)C(=O)NS(C)(=O)=O)cc1
not listed: [6] | [7]
inactive: all other assays above
